Sampled rows, rich in hits. Any-hit rate of the full collection: about 11%.
hNpr1 antagonist – human Npr1 receptor antagonism. P16066. HEK293 hNpr1 GloSensor cGMP, ANP-stimulated luminescence. Potency, µM (doses to about 46.3 µM), inactives show at the top dose activity change, negative = inhibition, hits mostly inhibitors. 76,000 compounds, 1.6% hits; calls by dose curve; further: nearly all actives have a fitted effect of over 60% in size
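HEK293 cells stably expressing human Npr1 and cGMP GloSensor pGS-40F, loaded 2 h with 2% GloSensor reagent, given compound 30 min at room temperature. Luminescence read before and 20 min after 0.1 nM hNppA.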
Luciferase inh – inhibitors of firefly (Photinus pyralis) luciferase; purified P. pyralis luciferase, luminescence, biochemical; Potency, µM (series often up to 115 µM), most hits filed as inhibitors; 76,000 compounds, 2.5% hits; AID 1347043; further: nearly all actives have a fitted effect of over 65% in size
Target sequence (P08659 whole entry, looked up): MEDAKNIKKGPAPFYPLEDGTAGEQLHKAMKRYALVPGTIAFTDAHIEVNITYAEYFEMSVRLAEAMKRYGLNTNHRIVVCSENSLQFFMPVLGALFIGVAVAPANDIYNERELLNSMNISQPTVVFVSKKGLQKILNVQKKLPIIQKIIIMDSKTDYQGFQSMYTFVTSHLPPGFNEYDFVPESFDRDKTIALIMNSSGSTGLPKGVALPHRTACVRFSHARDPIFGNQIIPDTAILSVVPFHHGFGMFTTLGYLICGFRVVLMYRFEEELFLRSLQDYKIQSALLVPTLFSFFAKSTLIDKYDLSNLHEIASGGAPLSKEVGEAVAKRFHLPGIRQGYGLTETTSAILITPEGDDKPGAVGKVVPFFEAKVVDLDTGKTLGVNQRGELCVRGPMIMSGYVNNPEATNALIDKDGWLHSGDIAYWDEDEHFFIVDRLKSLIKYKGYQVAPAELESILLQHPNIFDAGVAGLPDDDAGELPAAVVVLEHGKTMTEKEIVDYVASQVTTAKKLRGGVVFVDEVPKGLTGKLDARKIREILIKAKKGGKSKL
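Inhibitors were tested against purified firefly luciferase in a biochemical, low-substrate format (both substrates at 10uM) and luminescence measured with a CCD imager.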
NIH3T3 tox – kills NIH 3T3 cells. Potency, µM (series often up to 96.7 µM), without a hit: top-dose activity change, negative = cytotoxicity, usual class: inhibitors. NIH 3T3 viability, CellTiter-Glo ATP luminescence, 48-72 h. 94,000 compounds, 4.3% hits; further: nearly all actives have a fitted effect of over 55% in size
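ATP-dependent luminescence (CellTiter-Glo) served as the viability signal for NIH 3T3 cells treated with compound for 48 or 72 hr at 37 °C.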
HEK cytotox – cytotoxic compounds in HEK 293 cells | HEK 293 viability, ATP luminescence (CellTiter-Glo), 48-72 h | Potency, µM (series often up to 115 µM), for the others: top-dose activity change, negative = cytotoxicity, hits mostly inhibitors | 94,000 compounds, 6.6% hits; further: nearly all actives have a fitted effect of over 60% in size
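HEK 293 cells at 250 cells/well were exposed to compounds by pintool transfer for 48 or 72 hr at 37 degree Celsius, 5% CO2. Viability was read as ATP-coupled luminescence with CellTiter-Glo after 10 min at room temperature.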
Numbers without * were called inactive; i = inactive; ? = inconclusive; . = no result shown; [ ] = another dose, or the depositor's remark. Unless noted, the call rests on the fitted dose curve; in most records, active means well fitted curve in the direction sought with a large enough effect; inconclusive means small, poorly fitted or top-dose-only effect, or another doubt; inactive means no such curve, though single readings can be large; an effect the other way counts as inactive or inconclusive. On the % scale 0 is the no-effect control and ±100 the full control effect; potency means the concentration at half of the fitted maximal effect.

SMILES	hNpr1 antagonist	Luciferase inh	NIH3T3 tox	HEK cytotox
Cc1cccc(NC(=O)Nc2ccc(C)n(CC(=O)N(C)C)c2=O)c1	3%	?	i	8%
COc1ccc(-c2cc(C(=O)NCc3c(C)cc(C)[nH]c3=O)c3c(c2)N(C(C)C)CCO3)cc1OC	5%	i	25µM*	?
CCCCN(C)C(=O)c1cccc2c1CCN2C(=O)Nc1ccc(OC)cc1	-8%	18µM*	-21%	?
CC#CCn1cc2c3c(cccc31)[C@H](CC(C)C)N[C@H](C(=O)NC1CC1)C2	-11%[70.6 µM]	i	?	89µM*
O=C(c1ccccc1F)N1CCC2(Cc3ccccc3NC2=O)C1 (stereo not given)	-17%[70.6 µM]	i	-21%[138 µM]	-26%[172 µM]
CCn1nccc1C(=O)N1CCC(Cc2noc(C3CC3)n2)C1 (stereo not given)	.	.	?	-30%
Cc1ccc(Nc2ccnc(N3CCCC3C(=O)N3CCC(c4ccccc4)CC3)n2)cc1 (stereo not given)	.	.	32µM*	32µM*
Cc1cc(F)cc(CN2CCOc3cc([S+](=O)([O-])N(C)C)ccc3C2)c1	-25%[70.6 µM]	i	40µM*	79µM*
CCOc1cccn2c(=O)c(-c3cc(C)n(-c4ccc(Cl)cc4)n3)c(C)nc12	-1%	i	-15%	?
Cn1cc(CN2C[C@@H](F)[C@@H](OCc3nc4ncccc4[nH]3)C2)c2ccccc21	-4%[70.6 µM]	i	?	89µM*
CC(=O)NC[C@H]1O[C@H](Cc2cc(-c3ccc(F)cc3)on2)CC[C@@H]1O	?	?	-7%[138 µM]	-17%[172 µM]
CN(C)c1cccc(C(=O)N2CCC(c3n[nH]c(=O)n3-c3ccccc3)CC2)c1	0%	32µM*	-20%	4%
COc1ccc(-c2ccc3ncc(Nc4cccc(F)c4)n3n2)cc1OC	4%[70.6 µM]	i	?	63µM*
CC(C)CCNC[C@H]1O[C@H](Cc2cc(-c3ccc(F)cc3)on2)CC[C@@H]1O	?	?	50µM*	89µM*
CCN(CC)CCNC(=O)C1CCCN(S(=O)(=O)c2ccccc2)CCC(=O)NCC1 (stereo not given)	2%	i	i	i
COc1cccc(-c2ccnc(-c3nnc(C)n3Cc3ccccc3)c2)c1	-2%[70.6 µM]	i	79µM*	?
Cc1nn(CC(=O)NCc2ccc(N(C)C)cc2)c(=O)c2nc(C(C)C)sc12	1%	i	i	-1%
Cc1onc(C(=O)NC2CCc3nn(C)c(=O)n3CC2)c1COc1ccccc1 (stereo not given)	7%	i	4%	-8%
N#Cc1ccccc1CN1CCC(Cc2nncn2-c2ccccc2)CC1	4%	i	2%	2%
O=C(NC1CCCCC1)N1CCC(c2nc(C3CCOCC3)no2)CC1	12%	i	-14%	-8%
Cc1ccc(C2NC(=O)N(CC(=O)Nc3c(C)cccc3Cl)C3=C2C(=O)OC3)cc1 (stereo not given)	0%	i	0%	14%
COc1ccc(C2(C(=O)NC3CCCc4c3[nH]c3c(Cl)cccc43)CCOCC2)cc1 (stereo not given)	?	i	22µM*	45µM*
CC(C)(C)c1cc(C(=O)N2CCOCC2)nn2cccc12	.	.	-10%[138 µM]	-13%[172 µM]
CC(C)(C)n1nnnc1C1CC2(CCOCC2)C(=O)N1CCc1nc2ccccc2[nH]1 (stereo not given)	-3%	i	-12%	i
Fc1ccc(-c2cnc3n[nH]c(-c4ccccc4)c3n2)cc1	-2%[70.6 µM]	i	28µM*	?
Cc1ccccc1CC(=O)N1CCC2(CC1)N=C(c1cccc(Br)c1)NO2	?	i	?	89µM*
O=C(NC1CCCCC1)N1Cc2[nH]cnc2C[C@H]1c1nc(-c2ccc(Cl)cc2)no1	-5%[70.6 µM]	?	-27%[174 µM]	i
c1ccc(Nc2cc3c(cn2)NCCN(Cc2ccc4[nH]ccc4c2)C3)cc1	-15%[70.6 µM]	i	?	56µM*
COc1cc(OC)cc(C(=O)N2CCC[C@H]2c2nc(-c3ccc(C)cc3)no2)c1	-8%	i	-38%	?
Cc1ccn2c(C(=O)N[C@H](Cc3ccccn3)C3CC(O)C3)nnc2n1 (stereo not given in full)	5%	i	-1%	5%

High-throughput results (PubChem BioAssay)
